Experimental findings from PubChem BioAssay AID602289 (National Center for Advancing Translational Sciences (NCATS), 2012) are described below.

Molecules are shown by their SMILES. Out of some 2,400 compounds screened, about 40 (2%) were called active. Roughly 1% stayed inconclusive and do not appear here.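 How the source made its calls: active means inhibition at or above 60%; inconclusive means inhibition from 0% up to below 60%; inactive means no inhibition observed.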 The entries come from a sample that favours actives as a whole.

The nature of the assay: qHTS Assay for Small Molecule Inhibitors of Mitochondrial Division or Activators of Mitochondrial Fusion: Hit Validation in Malachite Green Assay.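 On inhibition: plate controls were DMSO wells with GTPase for no effect and protein-free buffer wells for full effect.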 The note with it: purified GTPase, malachite green phosphate release, A650; active compounds read high. From the text: The budding yeast S. cerevisiae is a powerful system to study mitochondrial fusion. Unlike other organisms, yeast cells without functional mitochondrial DNA (mtDNA) can be propagated and studied as long as they maintain a mitochondrial compartment and are provided with a fermentable carbon source. When mitochondrial fusion is blocked in yeast, mitochondrial tubules rapidly fragment and division continues unopposed. Under conditions where fusion is compromised in mammalian cells, nearly identical changes in mitochondrial structure have been observed. Thus, these findings indicate that steady state mitochondrial structure in cells is a characteristic and specific indicator of fusion activity. Mounting evidence has pointed to a connection between mitochondrial dynamics and apoptosis in mammalian cells. These studies indicate that in mammalian cells mitochondrial dynamics are more integrated into cellular processes than in yeast cells and have evolved not only to distribute the organelle but also to aid in the regulation of cellular homeostasis. Mitochondrial fusion proteins attenuate apoptosis by inhibiting the release of cytochrome c from mitochondria, in part by controlling cristae structures. Thus, small molecules that inhibit mitochondrial fusion may promote apoptosis and potentially act as novel chemotherapeutics and stimulation of apoptosis has become an attractive target of anti-cancer therapies. To identify inhibitors of mitochondrial division, we exploit the growth phenotypes of mitochondrial fusion-defective mutants. The temperature sensitive fusion alleles, such as fzo1-1 and mgm1-5, cause mitochondrial membranes to fragment in cells under non-permissive conditions and cells lose mtDNA, and are unable to grow in the presence of non-fermentable carbon source glycerol. Inhibiting mitochondrial division rescues growth. The hits were tested by the assay provider in a malachite green assay. NIH Chemical Genomics Center [NCGC] NIH Molecular Libraries Probe Production Centers Network [MLPCN] MLPCN Grant: MH081279 Assay Submitter (PI): Jodi M. Nunnari
Malachite Green Reagent Malachite Green carbinol base- Aldrich 229105 Ammonium molybdate - Sigma A7302 For 100 mL Malachite Green reagent in 1N HCl 16 mL conc. HCL + 32 mL H20 = 48 mL 4N HCl 34 mg malachite green base into 40 mL 1N HCl (10 mL 4N HCl + 30 mL H20) 1 g ammonium molybdate in 15 mL 4N HCl Mix Solutions together. Bring up to […] with H2O. Filter using a 0.2 um tissue culture filter unit (has plastic bottle attached) store at 4 masculine C. (Avoid Glassware/Plastics washed in detergent. Mix solutions in 50 mL conical vials.) For 20 uL reaction volume 1.0 uL Test Drug or DMSO: Added first to each well […]: 25 mM Hepes/Pipes pH 7.0 (H/P) 2.0 uL: 50 mM MgCl2 (final 5mM) 2.32 uL: 1 M NaCl (with contributing protein salt, Final = 150mM) 13.4 uL per reaction. Can be mixed in larger volume (Mini Master Mix) 1.6 uL: Protein 7.5 uM or Protein Freezing Buffer. (Final = 0.6uM) After Protein Added to mini Master Mix, 15ul Total Master Mix added to each well with drug. 4 uL: 500 uM GTP (Final = 100uM), Dilute with 25 mM H/P, store on ice. 20 uL Total Volume Make Master Mix: (Calculate desired reactions and add a few for multi-channel pipetting volume). Multiply the number of desired reactions by 13.4 uL for total Mini Master volume. Multiply the number of desired reactions by 1.6 uL for total Protein volume. Mix, and keep on ice until added to wells. Add 15 uL of Master Mix to each reaction well, incubate with drug for 10 min. For Positive (No Drug) controls add 15 uL Master Mix to wells with only 1 uL DMSO. Make PFB (Protein Freezing Buffer) (no Protein) Master Mix. Multiply the number of desired reactions by 13.4 uL for total Mini Master volume. Multiply the number of desired reactions by 1.6 uL for total PFB volume. Mix, and keep on ice until added to wells Add 10 uL of PFBMaster Mix to each Phosphate Standards well, and 15 uL to each negative control well with DMSO. […]
As usually defined, the inhibition is the drop in the measured response relative to a control, in per cent. Turning to `CCOC(=O)c1c(C)[nH]c(C)c1C(=O)COC(=O)/C=C/c1ccc(Cl)cc1`, the inhibition result was “inactive”.
Next, `CNc1ccc(Br)cc(C(=O)/C=C/c2ccc(OC)cc2OC)c1=O`: 90.1% (active).
As for `S=C(Nc1ccc(Oc2ccccc2)cc1)NC1CCCCC1`, the inhibition entry is “inactive”.
`O=C(c1cc(S(=O)(=O)N2CCN(c3ccccc3)CC2)ccc1Cl)N1CCCCCCC1`: the inhibition result was “inactive”.
Next, `O=[N+]([O-])c1ccc(S(=O)(=O)N2CCN(C3CCN(Cc4ccccc4)CC3)CC2)cc1`: “inactive”.
For `Nc1nc(Nc2cccc(Cl)c2)nc(NCc2ccco2)c1[N+](=O)[O-]` the value was “inactive”; for `CCCc1nnc(NC(=O)CCC(=O)O)s1`, “inactive”; for `Cc1cc(SCC(=O)c2ccc(Cl)cc2)nc(=O)[nH]1`, 96.8% (active).
Next, `O=[N+]([O-])c1ccc(O)c(P(=O)(c2ccccc2)c2ccccc2)c1`: “inactive”.
Regarding `O=C(Nc1ccccc1N1CCCC1)c1ccc2ccccc2c1`, the inhibition entry was “inactive”.
For `COc1ccc(/C=C/C(=O)N2CCCc3ccccc32)c(OC)c1` the value was “inactive”; for `c1ccc(NCc2nc3ccccc3n2CCOc2ccccc2)cc1`, “inactive”; for `CN(C(=O)C(Cl)Cl)c1ccc(OC(=O)c2ccco2)cc1`, “inactive”.
For `COc1ccc(NC(=O)CN(C)C(=O)c2ccccc2CCc2ccccc2)cc1` the value was “inactive”; for `Cn1c(=O)c2c(nc(Oc3ccccc3Cl)n2C)n(C)c1=O`, “inactive”; for `Cc1csc(NC(=O)C(C)Oc2ccc(Br)cc2)n1` (stereo not drawn), “inactive”.
Regarding `Cc1c(C(=O)O)cccc1-c1ccc(/C=N/Nc2ccc(Br)cc2)o1`, the inhibition result was “inactive”.
Turning to `COc1ccc(Cl)cc1NC(=O)CN(C)C(=O)c1cc2c(F)cccc2s1`, the inhibition entry was “inactive”.
For `CNC(=O)c1ccsc1NC(=O)C1CCN(S(=O)(=O)c2ccc(Cl)s2)CC1` the value was “inactive”; for `COc1c(C)cc(Br)cc1C(=O)Nc1cccc(NC(=O)c2ccco2)c1`, “inactive”.
For `CCCCc1c(C)nc2ccccc2c1SCCC#N` the value was 73.5% (active); for `CCNc1ccc(Br)cc(C(=O)/C=C/c2ccc(Cl)cc2)c1=O`, 100% (active).
Next, `COc1cccc(C2=CC(=O)C[C@H](c3ccc(Cl)cc3)C2)c1`: “inactive”; `C/C(N)=C(/C#N)C(=O)COC(=O)C(c1ccccc1)c1ccccc1`: “inactive”; `COc1ccc(-c2cc(=O)oc3c(C)c(OC(C)C(C)=O)ccc23)cc1` (stereo not drawn): “inactive”.
As for `CCC1CCc2c(sc(NC(=O)c3ccoc3C)c2C(N)=O)C1` (stereo not drawn), the inhibition entry was “inactive”.
Turning to `N#C/C(=C\c1cn[nH]c1-c1ccc(Cl)cc1)C(=O)NCc1ccccc1`, the inhibition entry was “inactive”.
Regarding `CC(C)COc1ccc(S(=O)(=O)NNC(=O)c2cc3ccccc3o2)cc1`, the inhibition result is “inactive”.
As for `CCOC(=O)c1cccc(-c2c(-c3ccccc3)ncc3cc(OC)c(OC)cc23)c1`, the inhibition entry was “inactive”.
Next, `O=C(Nc1cccc(Br)c1)c1ccccc1-c1ccccc1`: “inactive”; `O=C(/C=C/c1ccco1)c1ccc(NC(=O)C23CC4CC(CC(C4)C2)C3)cc1`: 80.4% (active); `Cc1ccc(C)c(N2CCN(C(=O)CCCn3c(=O)c4cccn4c4cccnc43)CC2)c1`: “inactive”.
Turning to `O=C(NCC1(c2ccccc2)CCCC1)c1ccccc1Br`, the inhibition result was “inactive”.
In the case of `Cc1sc(NC(=O)c2ccco2)nc1-c1ccccc1`, the inhibition entry is “inactive”.
For `CCOC(=O)c1c(NC(=O)c2ccccc2Cl)sc2c1CCc1ccccc1-2` the value was 102% (active).
Next, `CCCCCCSc1ccc([C@@H]2[C@@H]3C(=O)N(C)C(=O)[C@@H]3[C@]3(C(=O)OC)CCCCN23)cc1OC`: “inactive”; `COc1ccc(-c2cc(C(=O)OC(C)C(=O)Nc3c(C)n(C)n(-c4ccccc4)c3=O)c3ccccc3n2)cc1` (stereo not drawn): “inactive”; `Cc1ccc(C)c(NC(=O)c2ccccc2Sc2ccc([N+](=O)[O-])cc2Cl)c1`: “inactive”.
`O=C(NCc1ccc2c(c1)OCO2)c1ccc(CSCc2ccc(Cl)cc2)o1`: the inhibition entry was “inactive”.
For `N#CC(Sc1ccccn1)c1ccc(Cl)cc1` (stereo not drawn) the value was 65.5% (active); for `COc1ccc(/C(N)=N/OC(=O)C2CCC(=O)N2S(=O)(=O)c2ccc(C)cc2)cc1` (stereo not drawn), “inactive”.
For `Cc1cc(-c2ccc(C)c(S(=O)(=O)NCc3ccc(Br)cc3)c2)on1` the value was “inactive”.
`O=C(CCc1ccc(Oc2cc([N+](=O)[O-])cc([N+](=O)[O-])c2)cc1)Nc1cccc(Cl)c1`: the inhibition result was “inactive”.
For `Cc1cc2c(cc1C)CSC(c1ccccc1O)SC2` the value was “inactive”; for `O=C(NCc1ccc2c(c1)OCO2)c1ccc(-c2ccc(Cl)cc2)o1`, “inactive”; for `CC1=C(C)CC(C(=O)NNC(=O)c2csc3c2CCC(C(C)(C)C)C3)C(C(=O)O)C1` (stereo not drawn), “inactive”.
Consider `CC(Oc1cccc(Cl)c1)C(=O)Nc1nc(-c2ccccn2)cs1` (stereo not drawn), for which the inhibition is 68.3% (active).
Next, `O=C(c1cn(-c2ccccc2)nc1-c1cccs1)N1CCN(c2ccccn2)CC1`: “inactive”; `CCc1ccccc1NC(=O)/C(C#N)=C/c1ccc(Sc2ccccc2)o1`: “inactive”.
For `COc1cccc(NC(=O)CN(C)C(=O)c2sc3cc(Cl)ccc3c2Cl)c1` the value was “inactive”.
For `O=C(/C=C/c1ccc(Cl)cc1)N(c1ccccn1)C1CCCCC1` the value was “inactive”; for `Cc1ccc(N=C2NC(=O)/C(=C\c3ccsc3)S2)c(C)c1`, “inactive”.
Take `CC(Oc1cccc(Cl)c1)C(=O)Nc1cc(Cl)ccc1N1CCOCC1` (stereo not drawn): the inhibition entry is “inactive”.
